# Measurements from PubChem BioAssay AID652257 (The Scripps Research Institute Molecular Screening Center, 2013).
# About 4,800 (1.3%) of roughly 370,000 compounds were called active. For the sample, actives were picked, then their nearest neighbours and some compounds at random. Unmarked numbers belong to inactive results.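 The calls were made as follows: active = inhibition above about 21% made by adding two undisclosed values (limit read from the data); inactive = the rest.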
# Target: Protein arginine N-methyltransferase 1 (Homo sapiens) (UniProt Q99873)
# Assay: PRMT1 methyltransferase inhibitors, primary screen, biochemical, fluorescence polarization (AID 652257)
# Details: recombinant PRMT1, activity-based probe fluorescence polarization; at 2.79 µM; hits give high values
# Chain of Protein arginine N-methyltransferase 1 (Homo sapiens) (Q99873 whole entry, looked up): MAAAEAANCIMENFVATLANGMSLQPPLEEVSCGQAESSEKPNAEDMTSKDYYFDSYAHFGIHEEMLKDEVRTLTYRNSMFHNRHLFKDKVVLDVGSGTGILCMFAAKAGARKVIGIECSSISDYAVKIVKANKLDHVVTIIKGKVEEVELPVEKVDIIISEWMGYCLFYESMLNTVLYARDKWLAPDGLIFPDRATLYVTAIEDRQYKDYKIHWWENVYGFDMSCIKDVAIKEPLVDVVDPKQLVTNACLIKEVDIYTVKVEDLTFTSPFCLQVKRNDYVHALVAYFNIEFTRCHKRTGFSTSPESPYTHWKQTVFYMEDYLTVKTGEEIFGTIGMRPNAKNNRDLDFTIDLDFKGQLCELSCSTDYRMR
row,SMILES,inhibition
1,Cc1ccsc1-c1cc(C(=O)O)c2c(ccc3ccccc32)n1,-0.02%
2,CSc1ccc(C=Nn2c(-c3ccc(F)cc3)n[nH]c2=S)cc1,21.3% (active)
3,O=C(COC(=O)c1c(Cl)cccc1Cl)Nc1cccc(S(=O)(=O)NC2=NCCCCC2)c1,-1.88%
4,O=c1[nH]c2c(c(=O)n1-c1ccccc1)CCO2,3.18%
5,C#CCN([C@H](C(=O)OC)C(C)CC)S(=O)(=O)c1ccccc1Br (stereo partly specified),1.85%
6,O=C(CSCc1ccc([N+](=O)[O-])cc1)NCCSCc1ccccc1,-0.87%
7,Cc1ccccc1S(=O)(=O)NC(=O)C1(C)CCN1C(=O)C1(c2ccccc2)CCCC1 (stereo unspecified),0.03%
8,COc1ccc(C(=O)Nc2c(N)nc(SCC(=O)Nc3ccc(C(C)=O)cc3)[nH]c2=O)cc1,0.6%
9,Cc1cccc(CS(=O)(=O)c2ncc(Cl)c(C(=O)Nc3ccc(F)cc3)n2)c1,31.4% (active)
10,COc1ccc([N+](=O)[O-])cc1NC(=O)COC(=O)/C=C/c1ccco1,5.77%
11,CCN(CC)C(=O)c1nc[nH]c1C(=O)N(C)Cc1ccccc1,0.76%
12,Cc1cc(C)n2ncc(C(=O)Nc3ccc4c(c3)OCCO4)c2n1,-2.31%
13,CC(=O)Nc1ccc(OC[C@@H](O)CN2CCC(C(O)(c3ccccc3)c3ccccc3)CC2)cc1,-3.02%
14,COc1ccc(C(=O)Nc2ccc(-n3nncc3C(C)(C)C)cc2)cc1,1.48%
15,COc1ccnc(NC(=S)N2CCN(c3ncc(C(F)(F)F)cc3Cl)CC2)c1,35.6% (active)
16,CC1=CC(C)(C)Nc2ccc(OC(=O)CN3C(=O)C4CCCCC4C3=O)cc21 (stereo unspecified),0.85%
17,C=CCn1c(N)cc(=O)nc1SCC(=O)Nc1cccc2ccccc12,-1.49%
18,CCc1c(C)c2ccc(OC3CCCCC3=O)cc2oc1=O (stereo unspecified),-0.12%
19,COc1ccc(N2CCN(CCNS(=O)(=O)c3ccc(C(C)(C)C)cc3)CC2)cc1,0.09%
20,CCN(CC)C(=O)CC[C@H]1CC[C@]2(CCCN(Cc3ccc(Cl)cc3)C2)O1,-4.34%
21,Cc1ccc(-n2nc(-c3ccco3)cc2C(=O)NCc2cccnc2)cc1,35.6% (active)
22,O=C(c1c[nH]c2ccccc12)N1CCC(Oc2cccnc2)CC1,-5.2%

row,SMILES,inhibition
1,COC1=C[C@H](C(=O)NCCNC(C)=O)[C@H](C)[C@@H](c2ccccc2)CC1=O,0.29%
2,COC(=O)[C@]12C[C@H](CC(=O)NCCc3ccccc3OC)C(=O)N(Cc3ccco3)C1=C[C@H](C(C)C)O[C@@H]2C1CC1,-1.39%
3,O=S1(=O)c2ccc(Br)cc2OC[C@@H](Cc2ccccc2)N1Cc1cn(Cc2ccco2)nn1,-6.43%
4,O=S(=O)(c1ccccc1)N1CCC(c2nc3ccccc3o2)CC1,-3.15%
5,O=C(O)c1ccc(NN=CC2=C(N3CCOCC3)/C(=C/c3ccccc3)CC2)cc1,23.8% (active)
6,Cc1ccc(-c2nn(-c3cccc(F)c3)cc2CNCCc2ccncc2)o1,-2.78%
7,O=C(CNS(=O)(=O)c1ccccc1)NCC(=O)OCc1ccccc1F,1.67%
8,COc1ccc(N2C(=O)C(O)C2c2ccc(C)cc2)cc1 (stereo unspecified),3.23%
9,CCOC(=O)N1CCN(C(c2cccnc2)c2ccc3cccnc3c2O)CC1 (stereo unspecified),26.1% (active)
10,O=c1cc(CCl)nc2scc(-c3ccccc3)n12,6.61%
11,CCCOc1ccc(C(=O)C(CCC(CNCC)C(=O)c2ccc(OCCC)cc2)CNCC)cc1 (stereo unspecified),-1.8%
12,CCOc1ccc(-n2c(SCC(=O)Nc3cc(C)c(NC(=O)c4ccccc4)cc3OC)nnc2-c2cccs2)cc1,2.3%
13,N#CC1(NC(=O)COC(=O)Cc2n[nH]c(=O)c3ccccc23)CCCCC1,1.07%
14,O=C(COc1ccc([N+](=O)[O-])cc1Cl)Nc1ccc2[nH]c(=O)[nH]c2c1,1.93%
15,Cc1sc2nc(SCC(=O)c3ccc(O)c(O)c3)n(Cc3ccco3)c(=O)c2c1C,25.1% (active)
16,COc1ccc(S(=O)(=O)N(C)C[C@@H]2Oc3ccc(NS(=O)(=O)c4cn(C)cn4)cc3C(=O)N([C@@H](C)CO)C[C@@H]2C)cc1,0.38%
17,N=c1c2c3c(sc2nc2n1CCCCC2)CCCC3,-1.83%
18,CCOC(=O)C(C)n1nc(-c2ccccc2)c2ccccc2c1=O (stereo unspecified),-2.85%
19,COc1cccc(NC(=O)CN(C)C(=O)c2cc(Cl)nc3ccccc23)c1,-4.52%
20,COC(=O)[C@]12C[C@H](CC(=O)NCCCN3CCCC3=O)C(=O)N(CCc3ccc(OC)c(OC)c3)C1=C[C@H](COCc1ccccc1)O[C@@H]2C,-1.4%
21,N[C@@H](Cc1ccccc1)C(=O)N1CCC[C@@H]1C(=O)N1CCC2CCN(S(=O)(=O)c3ccccc3)CC21 (stereo partly specified),3.14%
22,CN1CCN(C(=O)c2cnn(-c3ccccc3)c2NC(=O)c2ccc([N+](=O)[O-])cc2)CC1,4.06%

row,SMILES,inhibition
1,Cc1cccc(NC(=O)c2nc(S(=O)(=O)Cc3ccccc3)ncc2Cl)c1,31.1% (active)
2,CCn1c(SCC(C)=O)nc2sc3c(c2c1=O)CCCC3,-4.09%
3,Cc1cc(C(=O)OCC(=O)N2C(C)CCCC2C)c2ccccc2n1 (stereo unspecified),7.6%
4,O=C(O)c1c(NC(=O)N2CCCC2)sc2c1CCCC2,4.25%
5,COc1ccc2[nH]c(=O)c(CN(CC3CCCO3)C(=O)Nc3ccccc3)cc2c1 (stereo unspecified),-3.84%
6,N#CCOc1ccc(C2=NO[C@@H]3[C@@H]4C[C@@H]([C@H]5C(=O)N(c6ccc7c(c6)OCO7)C(=O)[C@@H]45)[C@H]23)cc1,-0.79%
7,COc1cc(/C=C2/C(=O)NN(c3ccc(F)cc3)C2=O)cc([N+](=O)[O-])c1O,22.9% (active)
8,COc1cc(C(=S)NC2CCCCC2)ccc1O,29% (active)
9,Cc1ccc(-n2c(N)c(C(=O)N3CCOCC3)sc2=S)c(C)c1,2.33%
10,COc1ccc(Cl)cc1C=CC=Nc1ccc(S(N)(=O)=O)cc1,-7.11%
11,CCC(C(=O)NCc1cccnc1)n1nc(C)c2sc3ccccc3c2c1=O (stereo unspecified),3.72%
12,CCOC(=O)[C@]12CCCCC/C=C\1N(Cc1ccc(OC)cc1)C(=O)[C@H]2CC(=O)NCc1ccc(C)o1,11.7%
13,CSc1c(SCc2ccccc2)cnn(Cc2ccccc2)c1=O,42.6% (active)
14,CCOc1ccccc1N1C(=O)CC(Sc2nccc(C)n2)C1=O (stereo unspecified),14.4%
15,Cc1ccc(C(=O)CSc2nc3ccccc3c(=O)n2N)o1,6.79%
16,CC(C)[C@@H](C)/C=C/[C@@H](C)[C@H]1CC[C@@H]2[C@]1(C)CCC1[C@]23C=C[C@]2(C[C@@H](O)CC[C@]12C)N(c1ccc([N+](=O)[O-])cn1)O3 (stereo partly specified),1.5%
17,CCCNC(=O)NCc1ccc(N2CCCC2=O)cc1,0.33%
18,CN=C1SC(C(=O)O)CC(=O)N1C (stereo unspecified),0.87%
19,O=C(COC(=O)c1ccccc1C(=O)N1CCN(c2ccccc2)CC1)NCc1ccccc1,12.8%
20,COc1ccc(C2NC(=O)N(C)C(C)=C2[N+](=O)[O-])cc1 (stereo unspecified),-2.65%
21,COC(=O)/C=C\C(=O)Nc1cccc([N+](=O)[O-])c1,91.7% (active)
22,COc1cccc(/C=C2\CC3(OC(C)=O)CCCN2C3)c1 (stereo unspecified),-1.33%

row,SMILES,inhibition
1,CC(=O)Nc1cc(-c2ccccc2N(C)C)cn2c(-c3ccc(F)c(Cl)c3)cnc12,49.4% (active)
2,N/C(=N\OC(=O)CCc1ccccc1)c1cccnc1,0.81%
3,COc1ccc(N/N=C2/CCCCC2=O)cc1,32.7% (active)
4,O=S(=O)(NC1CC1)c1ccc2c3c(cccc13)CC2,-2.46%
5,O=C(NCCOc1cccnc1)c1ccc(OC2CCN(Cc3ccccn3)CC2)cc1,3.52%
6,NC(=O)C1(N2CCCCC2)CCN(C2CC(=O)N(Cc3ccc(N4CCCC4=O)cc3)C2=O)CC1 (stereo unspecified),41.5% (active)
7,CC(=O)N(C1=C(Cl)C(=O)c2ccccc2C1=O)c1ccc(C(=O)O)cc1,87.5% (active)
8,CCNC(=O)COc1cc(C)c(Br)c(C)c1,-2.57%
9,CN1CCc2nc(SC(C(=O)O)c3ccccc3)c(C#N)c(-c3cccs3)c2C1 (stereo unspecified),11.9%
10,C=CCOC/C=C/C#CCN(CC=C)Cc1ccc(OC)cc1OC,-0.66%
11,CC(=O)OCCN1CCCC12CCC(c1ccccc1)CC2 (stereo unspecified),2.94%
12,CCOC(=O)/C=C/C(=O)OCC(=O)NC(c1ccccc1)c1ccccc1,8.52%
13,CCC(=O)Nc1c(S(=O)(=O)c2ccccc2)c2nc3ccccc3nc2n1Cc1ccccc1,0.02%
14,CC(=O)N/C(=C\c1ccccc1)C(=O)OC(C)C(=O)N(C)c1ccccc1 (stereo unspecified),-2.28%
15,Cc1ccccc1CN1C[C@@H]2C[C@@H](c3ccc4nsnc4c3)N3CCC[C@@]23C1=O,1.62%
16,COc1cc(NC(=O)CSC(=S)N2CCCC2)c(OC)cc1Cl,8.65%
17,Nc1c(C(=O)c2cccs2)sc2nsc(SCCN3CCCCC3)c12,25.1% (active)
18,Cc1cc(=O)[nH]c(SCC(=O)Nc2ccc(Cl)cc2C)n1,-2.19%
19,O=S1(=O)c2c(cccc2N2CC[C@H](O)C2)O[C@@H]2CCN1C2,-1.77%
20,C=CCN(Cc1ccc2c(c1)OCO2)C(C#CC1CC1)C(C)(C)C (stereo unspecified),1.88%
